Source: PubChem (Broad Institute)
Tg IFNy HTS = T. gondii growth inhibition with IFN-gamma, primary screen, cell-based; Toxoplasma gondii growth in IFN-gamma-treated host cells; hits give low values; activity change, negative = inhibition, % (concentration not given with the values); 69,000 tested, 3.8% active; in the data active = activity change below about -70%, passing the limit was not always enough;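 note: host cells are HeLa cells infected with Toxoplasma gondii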
Numbers without * were called inactive. Shown is part of a subset that was picked to be rich in hits.

SMILES | Tg IFNy HTS
O=C(c1nc(-c2cccc(F)c2)n2c1CCCCC2)N1CCN(c2ncccn2)CC1 | 5.7
CCN1C(=O)CCc2cc(NC(=O)COc3ccc(F)cc3)ccc21 | 138.5
CSc1cccc(NC(=S)N2CCCCC2CCN2CCOCC2)c1 (centres undefined) | 14.7
O=C(CO[C@@H]1CCNC[C@@H]1Cc1ccccc1)N1CCCC1 | -29.1
CC(C)Cc1cc(C(=O)NCc2cnn3ccccc23)n(C)n1 | -33.7
O=S1(=O)[C@@H]2CCNCC[C@H]2CN1Cc1ccccc1 | -22.3
COc1ccc2c3c(n(C)c2c1)[C@H](CO)N(C(=O)Nc1ccc(F)cc1)CC31CCN(S(=O)(=O)c2cccc(C)c2)CC1 | -74.1*
NC(=O)N1CCO[C@]2(CCC[C@H]2COCC(=O)N2CCCC2)C1 | -1.6
Cc1cc(C(=O)Nc2ccc(N3CCOCC3)cc2)nn1C | 218.6
COc1cc2nc(-c3ccccc3)nc(N3CCCC3)c2cc1OC | -8.6
O=C(CN1C(=O)CCc2cc(Br)ccc21)Nc1ccc(F)cc1 | 12.4
Cc1ccc(-c2nnc(-c3nc(NCc4ccccn4)c4ccccc4n3)o2)cc1 | -94.1*
CC(CCc1ccco1)N(C)S(=O)(=O)c1ccc2[nH]c(=O)ccc2c1 (centres undefined) | 177.7
CCN(CC)Cc1ccc2cc(COC(=O)Nc3ccc(C(=O)NO)cc3)ccc2c1 | -83.0*
Cc1cc(C)n(Cc2ccc(C(=O)N(C)C(C)c3ccccn3)cc2)n1 (centres undefined) | -41.1
Cc1ccc2oc(C(=O)N3CCC4(CC3)NC(=O)c3cc(Cl)ccc3N4)cc(=O)c2c1 | -26.7
COc1ccc(-n2ncc(NC(=O)Nc3ccc(OC(F)(F)F)cc3)c2C)cc1 | 33.3
Cn1c2c(c(=O)n1C)CN(S(=O)(=O)c1ccccc1)CCC2 | -75.3*
Clc1cc2c(c(CSc3ccccc3C3=NCCCN3)c1)OCOC2 | 37.8
CCOC(=O)CC1(NC(=O)N2CCC3(CC2)c2cccn2-c2ccc(C)cc2N3CC)CCCCC1 | 397.3
COC[C@H]1CN(C)C[C@]12CCN(C(=O)c1cc3ccccc3s1)C2 | -49.7
COc1cc2nccc(Oc3ccc(NC(=O)NC4CC4)c(Cl)c3)c2cc1C(N)=O | -43.2
CC(C)CCNC(=O)c1nc(-c2cccc(F)c2)n2c1CCCCC2 | -42.3
CCOC(=O)c1c(NC(=S)NC(=O)c2ccccc2)sc(C)c1C | -73.4*
Cc1ccc(NC(=O)CC(=O)N2CCCC2c2cc(C(C)C)on2)cc1 (centres undefined) | 2.0
SMILES | Tg IFNy HTS
Cn1cnc2cc(C(=O)Nc3ccc(-c4csc(N5CCOCC5)n4)cc3)ccc21 | 20.4
O=C1CSC(=Nc2ccccc2)N1Cc1cccnc1 | -18.6
CCc1ccn2cc(-c3cc(-c4ccccc4)no3)nc2c1 | -81.0*
Clc1ccc(-c2nc(NCc3ccc4c(c3)OCO4)ncc2-c2ncc[nH]2)cc1 | -106.4*
CCn1c(CN2CCCC(n3c(=O)oc4ccc(Cl)cc43)C2)nc2ccccc21 (centres undefined) | -86.6*
Cc1cc(C)n(Cc2nc(-c3ccc(NC(=O)Cc4cccc(F)c4)cc3)oc2C)n1 | -38.3
S=C(Nc1ccc(Cl)cc1Cl)NC(Cn1ccnc1)c1ccccc1 (centres undefined) | -35.4
CCOC(=O)CC(=O)N1CCSC1COc1ccccc1OC (centres undefined) | 18.6
Cc1oc(C2CCN(S(=O)(=O)c3ccc(Cl)cc3)CC2)nc1C(=O)N(C)C | 17.5
O=C(O)c1cc2n(n1)CCN(Cc1ccccc1)C2 | -2.3
Cc1cccc(S(=O)(=O)Nc2ccc3c(c2)CCC(=O)N3)c1 | 63.5
COc1ccc(OC)c([C@@H]2CN(Cc3ccccc3)C[C@H]2NC(=O)c2cc(C)no2)c1 | -54.0
COc1ccc2[nH]nc(C(=O)N3C[C@H]4CC=C(C)C[C@H]4C3)c2c1 | -41.5
Nc1ncnc2c1ncn2[C@@H]1O[C@H](CO)[C@@H](O)[C@H]1O | 14.0
CNC(=O)c1cnn(-c2nc(N)c3ncn([C@@H]4O[C@H](CO)C(O)C4O)c3n2)c1 (some centres undefined) | 17.4
FC(F)(F)c1cc(Oc2ccccc2)ncc1-c1nnc(-c2ccccc2Cl)o1 | -58.9
CN1CCN(c2cc(C(=O)NC(C)(C)CN3CCCCC3)ccn2)CC1 | 3.8
CC(=O)OC1CCC2C3CCc4cc(O)ccc4C3CCC12C (centres undefined) | -27.8
Cc1cc2nc3n(c2cc1C)C(=O)C1C2c4ccccc4C(c4ccccc42)C31 (centres undefined) | -17.2
CCOC(=O)N1CCC2(CC1)NC(=O)c1ccccc12 | -1.2
Cc1nn(C(F)F)cc1S(=O)(=O)Nc1ccccc1CN1CCCCC1 | -9.7
COc1ccc(S(=O)(=O)N2CCC3(CC2)Nc2cc(C)ccc2-n2cccc23)cc1Cl | 13.2
CCCC(=O)Nc1ccc2c(c1)C(=O)N(C)C[C@@H](OC)[C@H](C)CN(Cc1cc(-c3ccccc3)on1)[C@H](C)CO2 | -80.7*
O=C1C2C3C=CC(O3)C2C(=O)N1OCc1c(F)cccc1Cl (centres undefined) | 41.8
COC(=O)c1c(NCc2ccccc2F)c2cccc(Cl)c2[nH]c1=O | -37.6
SMILES | Tg IFNy HTS
COc1ccc(-c2noc(COc3cccnc3C)n2)c(OC)c1OC | -26.0
CN(C)S(=O)(=O)c1ccc(C(=O)Nc2nc3ccccc3s2)cc1 | 60.2
O=C(Nc1cnc2n1CCCC2)c1cc(-c2ccccc2)on1 | 15.1
COc1cc(-c2nc(Nc3ccc(C)cc3)c3ccccc3n2)cc(OC)c1OC | -93.2*
CCOC(=O)c1ccc(NC(=O)NCC(c2cccnc2)c2cn(CC)c3ccccc23)cc1 (centres undefined) | -101.8*
CN(C)[C@@H]1C[C@@H](CO)N(C(=O)NCCc2ccc(F)cc2)C1 | 3.5
O=C(c1ccco1)N1CCOCC1c1csc(-c2ccccc2)n1 (centres undefined) | -0.8
Cc1cccc(N2CC3(CCN(S(=O)(=O)C4CC4)C3)CC2=O)c1 (centres undefined) | -1.6
COc1ccc(NS(=O)(=O)c2ccc(NC(=O)c3cc4ccccc4o3)cc2)cc1 | -70.5*
CN(Cc1ccccc1C(F)(F)F)CC(O)CO (centres undefined) | -38.9
CCC(=O)N1CCc2c(c(COc3cccnc3)nn2CC2CC2)C1 | -3.8
c1cc2c3c(c1)c1c(n3CCNC2)CCCC1 | 16.4
O=C(NC1CCCC1)C1CN(C(=O)CCN2CCc3ccccc32)CCO1 (centres undefined) | -42.5
Cc1c(C(=O)Cn2ccnc2)sc2ccc(Cl)cc12 | -18.2
Cc1ccc(OCC(=O)NCCc2csc(-c3ccc(Cl)cc3)n2)cc1 | 24.5
